Assay results as given in PubChem BioAssay (NCATS).
“And” between values parts separate entries of the source, which are not always exact repeats. Equal entries are not always repeated. Results filed as inconclusive are left out. Some structures have more than one record in an assay (separate samples or runs), and their calls can disagree. The source made the active and inactive calls. The call rests on the fitted dose curve; in most records, active means well fitted inhibition curve with a large enough effect; inconclusive means small, poorly fitted or top-dose-only effect; inactive means flat fitted curve, though single readings scatter.

Tests used:
Assay in all cases: qHTS profiling for inhibitors of Plasmodium falciparum proliferation (AID 504749); further: nearly all actives have a fitted effect of over 60% in size
Settings in all cases: P. falciparum in erythrocytes, SYBR Green DNA, 72 h; series mostly up to 28.7 µM
3D7 = tested on: 3D7
Outline: (§1)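 Fluorescence of SYBR Green-bound parasite DNA, read at 485/535 nm, served as the growth measure. Infected erythrocytes were cultured with compound 72 h; artemisinin (0.29 uM) and DMSO wells defined the normalization range.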

7G8 = tested on: 7G8
Outline: as §1

ATS95 = tested on: ATS95
Outline: as §1

CP191 = tested on: CP191
Outline: as §1

CP256 = tested on: CP256
Outline: as §1

CP260 = tested on: CP260
Outline: as §1

CP266 = tested on: CP266
Outline: as §1

CP297 = tested on: CP297
Outline: as §1

CP335 = tested on: CP335
Outline: as §1

DIV17 = tested on: DIV17
Outline: as §1

GB4 = tested on: GB4
Outline: as §1

P94_40 = tested on: P94_40
Outline: as §1

PC26 = tested on: PC26
Outline: as §1

TAB113 = tested on: TAB113
Outline: as §1

TAB165 = tested on: TAB165
Outline: as §1

C2A = tested on: C2A
Outline: as §1

CP247 = tested on: CP247
Outline: as §1

CP250 = tested on: CP250
Outline: as §1

P93_24 = tested on: P93_24
Outline: as §1

PAD = tested on: PAD
Outline: as §1

Measured: Potency
Potency means the concentration at half of the fitted maximal effect.

CNC1=CN(O)C(c2ccccc2)=c2cc(Cl)ccc2=N1
inactive: 7G8 | CP256
7.94 µM (active) and inactive: CP260
active: 3D7 1000 nM | ATS95 5010 nM | CP191 100 nM | CP266 4780 nM | CP297 4260 nM | CP335 3790 nM | DIV17 2130 nM | GB4 953 nM and 15.1 µM | P94_40 5620 nM | PC26 4260 nM | TAB113 2820 nM | TAB165 4470 nM

CC1(C)SC2[C@@H](N=CN3CCCCCC3)C(=O)N2[C@H]1C(=O)O (some centres not stated)
not listed: 7G8 | CP256 | CP297 | P94_40 | TAB113 | TAB165 | PAD
inactive: all other assays above

CC(C)(C)NC[C@H](O)CSc1nc(-c2ccc(C(N)=O)s2)cs1
not listed: 7G8 | CP260 | DIV17 | TAB113
inactive: all other assays above

CC(C)C(=O)OCC(=O)[C@@]12OC(C3CCCCC3)O[C@@H]1CC1C3CCC4=CC(=O)C=C[C@]4(C)C3[C@@H](O)C[C@@]12C (some centres not stated)
active: 3D7 1000 nM | 7G8 447 nM | ATS95 708 nM | C2A 1260 nM | CP191 708 nM | CP247 1000 nM | CP250 1120 nM | CP256 1120 nM | CP260 708 nM | CP266 1350 nM | CP335 601 nM | DIV17 1350 nM | GB4 1.07 µM | P93_24 891 nM | P94_40 891 nM | PAD 1000 nM | TAB113 1120 nM | TAB165 891 nM

C=C1/C(=C\C=C2/CCC[C@]3(C)[C@@H]([C@H](C)/C=C/[C@@H](O)C4CC4)CC[C@@H]23)C[C@@H](O)C[C@@H]1O
not listed: 7G8 | CP260 | P94_40 | TAB165 | CP250 | P93_24
inactive: all other assays above

C/C=C1/NN(CCCN2CCN(c3cccc(Cl)c3)CC2)C(=O)N1CCOc1ccccc1
not listed: 7G8 | CP191 | CP297 | CP335 | DIV17 | GB4 | PC26 | TAB165
inactive: all other assays above

COc1ccc(S(=O)(=O)N2c3ccc(Cl)cc3[C@](O)(c3ccccc3Cl)[C@@H]2C(=O)N2CCC[C@H]2C(N)=O)cc1OC
active: 7G8 11200 nM
not listed: CP260 | CP335 | DIV17 | P94_40 | PC26 | TAB165 | P93_24 | PAD
inactive: all other assays above

CC1=C(c2ccc(NN=C(C#N)C#N)cc2)NNC(=O)C1
not listed: 7G8 | CP260 | DIV17 | GB4 | TAB113 | CP247
inactive: all other assays above

CC(CN1CC(=O)NC(=O)C1)N1CC(=O)NC(=O)C1 (configuration not stated)
inactive: all assays above

C=C[C@@]1(C)C[C@H](OC(=O)CSC(C)(C)CNC(=O)[C@@H](N)C(C)C)[C@@]2(C)C(C)CC[C@@]3(CCC(=O)[C@@H]32)[C@H](C)[C@H]1O (some centres not stated)
active: 3D7 8910 nM | 7G8 2510 nM | ATS95 5010 nM | C2A 5010 nM | CP191 3980 nM | CP247 4470 nM | CP256 316 nM | CP260 3980 nM | CP297 2390 nM | CP335 1200 nM | DIV17 7570 nM | GB4 3.79 µM | P93_24 501 nM | P94_40 1580 nM | PAD 4470 nM | PC26 6010 nM | TAB113 5620 nM | TAB165 4470 nM
